The source of these data is PubChem BioAssay (NCATS).

Inconclusive results are not listed. Active and inactive are the calls of the source. Calls come from the whole dose curve; as a rule, active = well fitted curve in the direction sought with a large enough effect; inconclusive = small, poorly fitted or top-dose-only effect, or another doubt; inactive = no such curve, though single readings can be large; an effect the other way counts as inactive or inconclusive.

The target in experiment [1] is Ubiquitin carboxyl-terminal hydrolase 1 (Homo sapiens) (UniProt O94782). The experiment is described as follows: Inhibitors of USP1/UAF1: Pilot qHTS (AID 504865).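 Note: rhodamine fluorescence freed from ubiquitin-rhodamine substrate followed over time; top concentration of the series differs between compounds; nearly all actives have a fitted effect of over 35% in size.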 Summed up: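 Deubiquitinase activity followed as kinetic rhodamine fluorescence release from 150 nM Ub-Rho. 1 nM USP1/UAF1 with compound, after 15 min room-temperature preincubation, in HEPES pH 7.8 buffer containing TCEP, EDTA, BSA and Tween-20.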
Chain of Ubiquitin carboxyl-terminal hydrolase 1 (Homo sapiens) (O94782 whole entry, looked up): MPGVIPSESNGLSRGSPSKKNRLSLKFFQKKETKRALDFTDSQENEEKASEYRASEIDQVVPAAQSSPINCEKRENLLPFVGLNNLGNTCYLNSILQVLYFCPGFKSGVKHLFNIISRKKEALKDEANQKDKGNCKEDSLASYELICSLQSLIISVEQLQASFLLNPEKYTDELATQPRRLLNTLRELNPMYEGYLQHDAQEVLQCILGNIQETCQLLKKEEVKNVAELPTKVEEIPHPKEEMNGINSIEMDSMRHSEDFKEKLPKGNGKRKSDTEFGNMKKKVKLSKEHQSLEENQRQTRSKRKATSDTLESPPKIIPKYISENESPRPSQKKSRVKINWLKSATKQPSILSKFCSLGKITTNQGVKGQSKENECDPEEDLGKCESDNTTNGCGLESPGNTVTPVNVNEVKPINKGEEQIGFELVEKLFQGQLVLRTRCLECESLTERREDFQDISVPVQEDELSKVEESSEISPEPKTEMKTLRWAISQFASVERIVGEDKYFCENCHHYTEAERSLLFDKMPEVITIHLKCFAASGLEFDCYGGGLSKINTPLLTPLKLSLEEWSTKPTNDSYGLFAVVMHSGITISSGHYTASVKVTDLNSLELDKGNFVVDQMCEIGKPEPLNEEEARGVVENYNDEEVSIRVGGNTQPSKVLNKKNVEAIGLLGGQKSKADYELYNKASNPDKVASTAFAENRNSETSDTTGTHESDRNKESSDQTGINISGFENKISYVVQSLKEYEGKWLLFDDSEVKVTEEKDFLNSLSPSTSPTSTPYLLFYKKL

In experiment [2] the target is Cytochrome P450 3A4 (Homo sapiens) (UniProt P08684). The experiment is described as follows: qHTS Assay for Activators of Cytochrome P450 3A4 (AID 885). Note: nearly all actives have a fitted effect of over 65% in size. Put shortly: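 Human CYP3A4 dealkylates Luciferin-PPXE to luciferin, which luciferase detection converts to light. Substrate was at its KM (25uM), buffer 200mM KPO4, reaction 60 min at RT.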
Chain of Cytochrome P450 3A4 (Homo sapiens) (P08684 whole entry, looked up): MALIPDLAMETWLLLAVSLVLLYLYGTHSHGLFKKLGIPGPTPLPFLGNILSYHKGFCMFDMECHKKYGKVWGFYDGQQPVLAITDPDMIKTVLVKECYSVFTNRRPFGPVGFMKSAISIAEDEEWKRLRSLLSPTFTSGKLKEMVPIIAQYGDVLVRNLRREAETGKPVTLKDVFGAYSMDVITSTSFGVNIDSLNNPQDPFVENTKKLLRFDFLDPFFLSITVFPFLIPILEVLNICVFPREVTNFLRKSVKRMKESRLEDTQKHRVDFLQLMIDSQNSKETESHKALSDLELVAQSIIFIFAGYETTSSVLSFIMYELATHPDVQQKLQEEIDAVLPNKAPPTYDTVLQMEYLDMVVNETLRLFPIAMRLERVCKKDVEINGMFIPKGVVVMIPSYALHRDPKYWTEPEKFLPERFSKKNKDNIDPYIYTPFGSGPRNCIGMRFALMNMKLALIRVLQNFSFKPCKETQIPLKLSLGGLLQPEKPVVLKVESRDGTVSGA
The test system of a further experiment is 3D7. The experiment is described as follows: qHTS profiling for inhibitors of Plasmodium falciparum proliferation (AID 504749). Note: nearly all actives have a fitted effect of over 60% in size. Note: potency is the fitted concentration of half-maximal effect. The following applies: P. falciparum in erythrocytes, SYBR Green DNA, 72 h; series mostly up to 28.7 µM. Put shortly:
(§1)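 Fluorescence of SYBR Green-bound parasite DNA, read at 485/535 nm, served as the growth measure. Infected erythrocytes were cultured with compound 72 h; artemisinin (0.29 uM) and DMSO wells defined the normalization range.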

The test system of another experiment is AA1029. The description is as above. To be noted: P. falciparum in erythrocytes, SYBR Green DNA, 72 h; series mostly up to 28.7 µM. Put shortly:
as §1

The subject of another experiment is AS120. The description is as above. The following applies: P. falciparum in erythrocytes, SYBR Green DNA, 72 h; series mostly up to 28.7 µM. Put shortly:
as §1

The next experiment concerns ATS189. Described as above. To be noted: P. falciparum in erythrocytes, SYBR Green DNA, 72 h; series mostly up to 28.7 µM. Put shortly: as §1
For a further experiment, the system named is CP185. The experiment is described as above. To be noted: P. falciparum in erythrocytes, SYBR Green DNA, 72 h; series mostly up to 28.7 µM. Put shortly: as §1
The test system of a further experiment is CP191. The experiment is described as above. The following applies: P. falciparum in erythrocytes, SYBR Green DNA, 72 h; series mostly up to 28.7 µM. Summed up:
as §1

A further experiment relates to CP238. The experiment is described as above. To be noted: P. falciparum in erythrocytes, SYBR Green DNA, 72 h; series mostly up to 28.7 µM. Summed up:
as §1

For the next experiment, the system named is CP260. The description is as above. The following applies: P. falciparum in erythrocytes, SYBR Green DNA, 72 h; series mostly up to 28.7 µM. Put shortly: as §1
In another experiment the test system is DFO2036. The description is as above. To be noted: P. falciparum in erythrocytes, SYBR Green DNA, 72 h; series mostly up to 28.7 µM. Put shortly: as §1
The subject of another experiment is FAB9. Described as above. To be noted: P. falciparum in erythrocytes, SYBR Green DNA, 72 h; series mostly up to 28.7 µM. Summed up: as §1
For another experiment, the system named is HB3. Described as above. The following applies: P. falciparum in erythrocytes, SYBR Green DNA, 72 h; series mostly up to 28.7 µM. Summed up:
as §1

Another experiment concerns ICS. Described as above. The following applies: P. falciparum in erythrocytes, SYBR Green DNA, 72 h; series mostly up to 28.7 µM. Put shortly:
as §1

For a further experiment, the system named is JCK. The description is as above. The following applies: P. falciparum in erythrocytes, SYBR Green DNA, 72 h; series mostly up to 28.7 µM. Put shortly: as §1
For another experiment, the system named is N140. The description is as above. To be noted: P. falciparum in erythrocytes, SYBR Green DNA, 72 h; series mostly up to 28.7 µM. Put shortly:
as §1

In a further experiment the test system is P93_24. The experiment is described as above. The following applies: P. falciparum in erythrocytes, SYBR Green DNA, 72 h; series mostly up to 28.7 µM. Summed up:
as §1

The next experiment concerns PAD. The description is as above. To be noted: P. falciparum in erythrocytes, SYBR Green DNA, 72 h; series mostly up to 28.7 µM. Put shortly: as §1
The subject of a further experiment is PC49. Described as above. The following applies: P. falciparum in erythrocytes, SYBR Green DNA, 72 h; series mostly up to 28.7 µM. Put shortly:
as §1

A further experiment relates to TAB113. Described as above. The following applies: P. falciparum in erythrocytes, SYBR Green DNA, 72 h; series mostly up to 28.7 µM. Summed up:
as §1

Take `O=C(CCc1ccc(O)cc1)c1c(O)cc(O)cc1O[C@@H]1O[C@H](CO)[C@@H](O)[C@H](O)[C@H]1O`: in experiment [1], the Potency entry is “inactive”.

In the case of `N=C1Sc2ccccc2C2=NCCCN12`, the Potency result in experiment [2] is “inactive”.

With `CCn1c(=O)c2[nH]c(-c3ccccc3)nc2n(CC)c1=O`, in [2], the Potency result is “inactive”.

For `CN1C(=O)CCC1c1cccnc1` (centres undefined), the Potency result (in experiment [1]; in the experiment on 3D7; in the experiment with AA1029; in the experiment with AS120; in the experiment on ATS189; with CP185) was “inactive” in each case. Moreover, the Potency result in the experiment with CP191, with CP238, in the experiment on CP260, in the experiment with DFO2036, in the experiment on FAB9 and in the experiment with HB3 was “inactive” in each case. Also, the Potency result in the experiment on ICS, in the experiment with JCK, with N140, in the experiment on P93_24, in the experiment with PAD and in the experiment with PC49 was “inactive” in each case. Moreover, in the experiment on TAB113, the Potency entry was “inactive”.

As to `CN=C(N)NCCCC(N)C(=O)O` (centres undefined), the Potency entry with 3D7, in the experiment on AA1029, in the experiment on AS120, with ATS189, with CP185 and with CP191 was “inactive” in each case. Further, the Potency result with CP238, in the experiment with CP260, with DFO2036, with FAB9, in the experiment on HB3 and with ICS was “inactive” throughout. Besides, the Potency entry in the experiment with JCK, in the experiment on N140, with P93_24, in the experiment with PAD, with PC49 and with TAB113 was “inactive” each time.

Regarding `NCCC(=O)NCCc1cnc[nH]1`, the Potency entry in experiment [2] and in experiment [1] was “inactive” each time.

For the compound `C[C@]12CCC(=O)C=C1CC[C@@H]1C2[C@@H](O)C[C@@]2(C)[C@H]1CC[C@]2(O)C(=O)CO` (some centres undefined), the Potency entry in [1] is “inactive”.

For `CC(C)(C)[C@]1(O)CCN2CC3c4ccccc4CCc4cccc(c43)[C@@H]2C1` (some centres undefined), the Potency in the experiment with AA1029 was 7.94 µM (active); with CP191, 8.91 µM (active); with ICS it was 10 µM (active); in the experiment on P93_24 it was 11.2 µM (active). The Potency entry with JCK and with PC49 was “inactive” each time.

Consider `COC(=O)c1c(-c2cc(OC)c(OC)c(OC)c2)c2ccc(OCc3ccccn3)cc2c(=O)n1-c1ccc(N)cc1`, for which, in experiment [2], the Potency entry was “inactive”.

As for `CN1C[C@H](C(=O)N[C@]2(C)O[C@@]3(O)C4CCCN4C(=O)[C@H](Cc4ccccc4)N3C2=O)C[C@@H]2c3cccc4[nH]cc(c34)C[C@H]21` (some centres undefined), the Potency in the experiment on 3D7 is 8.91 µM (active); with AA1029 it was 3.55 µM (active); with AS120 it was 1.41 µM (active); with ATS189 it was 3.98 µM (active); in the experiment with CP185 it was 7.94 µM (active); in the experiment on CP191 it was 7.08 µM (active). The Potency was 5.62 µM (active) in the experiment with CP238; 2 µM (active) in the experiment on CP260; 7.94 µM (active) in the experiment on DFO2036; 10 µM (active) in the experiment on FAB9; 2.24 µM (active) in the experiment with HB3; 0.1 µM (active) in the experiment on ICS. In addition, the Potency in the experiment with JCK was 10 µM (active); with N140 it was 0.891 µM (active); with P93_24, 1.41 µM (active); in the experiment on PAD, 0.355 µM (active); in the experiment with PC49, 1.78 µM (active); with TAB113 it was 3.55 µM (active).

Turning to `COc1ccc(CCNC[C@@H](O)c2ccc(O)cc2)cc1OC`, the Potency result (in [1]; in the experiment on 3D7; with AA1029; with AS120; with ATS189; in the experiment on CP185) was “inactive” throughout. In addition, the Potency result in the experiment with CP191, in the experiment with CP238, in the experiment with CP260, in the experiment with DFO2036, with FAB9 and with HB3 was “inactive” in each case. Moreover, the Potency entry in the experiment with ICS, with JCK, with N140, in the experiment on P93_24, in the experiment on PAD and with PC49 was “inactive” in each case. Further, the Potency entry with TAB113 was “inactive”.

`CCCC(=O)NCCc1c2n(c3ccc(OC)cc13)Cc1ccccc1-2`: the Potency result in experiment [2] is “inactive”.

Consider `CCSC(N)=Nc1ccc(C(F)(F)F)cc1`, for which the Potency result in [2] is “inactive”.

On to `N[C@H](Cc1ccc(O)c(O)c1)C(=O)O`, for which the Potency entry with 3D7, with AA1029, in the experiment on AS120, in the experiment with ATS189, in the experiment on CP185 and in the experiment on CP191 was “inactive” each time. The Potency entry in the experiment on CP238, with CP260, in the experiment on DFO2036, with FAB9, in the experiment with HB3 and with ICS was “inactive” each time. The Potency result with N140, in the experiment on P93_24, in the experiment on PAD, with PC49 and in the experiment with TAB113 was “inactive” in each case.

Turning to `CC(C)C[C@H]1C(=O)N2CCCC2[C@]2(O)O[C@](NC(=O)[C@@H]3C=C4c5cccc6[nH]c(Br)c(c56)C[C@H]4N(C)C3)(C(C)C)C(=O)N12` (some centres undefined), the Potency in the experiment on 3D7 was 3.98 µM (active); in the experiment with AA1029 it was 3.55 µM (active); in the experiment with AS120, 3.55 µM (active); in the experiment on ATS189, 5.01 µM (active); in the experiment with CP185, 11.2 µM (active); with CP191, 7.94 µM (active). Also, the Potency with CP238 is 10 µM (active); with CP260 it was 1.58 µM (active); with DFO2036 it was 11.2 µM (active); with FAB9 it was 8.91 µM (active); in the experiment with HB3, 2.82 µM (active); in the experiment with ICS, 0.708 µM (active). Further, the Potency in the experiment on JCK is 10 µM (active); with N140, 3.16 µM (active); with P93_24 it was 2.82 µM (active); in the experiment with PAD, 3.98 µM (active); with PC49, 6.31 µM (active); in the experiment on TAB113, 3.16 µM (active).

`NCCCCNS(=O)(=O)c1cccc2c(Cl)cccc12`: in experiment [2], the Potency entry was “inactive”.

Take `COc1cc2c(cc1OC)C(c1ccccc1)CN(C)CC2` (centres undefined): the Potency entry (in [1]; in the experiment on 3D7; with AS120; with ATS189; in the experiment with CP185; in the experiment on CP238) was “inactive” each time. For the same compound, the Potency entry in the experiment with CP260, in the experiment on DFO2036, with FAB9, in the experiment with HB3, in the experiment with JCK and in the experiment on N140 was “inactive” throughout. For the same compound, the Potency result with PAD and with TAB113 was “inactive” in each case.
